PubChem BioAssay AID1159580 (chemical genetic matrix, 2015)
Several values for one entry are separate records, joined by “and”; a condition that tells them apart may be missing. Equal values may be shown once. The campaign covered roughly 5,500 compounds. About 2,000 (36%) were called active. Not shown: some 18% with an inconclusive outcome. Rule as the data show it: active = normalized growth mostly below about 0.91 (no sharp cut-off); inconclusive = no clear call, values can overlap the other calls; inactive = mostly above about 0.92. The list shows a part of the results.

Test: chemical genetic growth profiling, strain panel (AID 1159580);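 also: tested at 20 µM; growth read once vehicle control cultures reached saturation at 30 °C; 1 = growth at the plate median or of vehicle wells; lower values mean less growth of the strain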
Conditions: S. cerevisiae deletion strains, growth OD

Measured: normalized growth

O=C(Cn1ccnc1[N+](=O)[O-])NCCO
inactive: locus YAL013W, strain DEP1, hits give low values 0.996 | locus YAL021C, strain ccr4, hits give low values 1.02 | locus YAL026C, strain drs2, hits give low values 1.02 | locus YAL030W, strain snc1, hits give low values 1.01 | locus YBL061C, strain skt5, hits give low values 1.03 | locus YBR009C, strain hhf1, hits give low values 1.02 | locus YBR021W, strain FUR4, hits give low values 1.03 | locus YBR023C, strain chs3, hits give low values 1.02 | locus YBR171W, strain sec66, hits give low values 1.04 | locus YBR229C, strain ROT2, hits give low values 1.01 | locus YBR231C, strain swc5, hits give low values 1 | locus YBR279W, strain paf1, hits give low values 1 | locus YCL011C, strain gbp2, hits give low values 1.01 | locus YCL016C, strain dcc1, hits give low values 1.02 | locus YCL029C, strain bik1, hits give low values 1.02 | locus YCL061C, strain MRC1, hits give low values 1.01 | locus YCL069W, strain vba3, hits give low values 1.01 | locus YCR088W, strain abp1, hits give low values 1.01 | locus YDL005C, strain med2, hits give low values 1.02 | locus YDL035C, strain GPR1, hits give low values 1.02 | locus YDL040C, strain nat1, hits give low values 1.01 | locus YDL074C, strain BRE1, hits give low values 0.99 | locus YDL101C, strain DUN1, hits give low values 1 | locus YDL134C, strain PPH21, hits give low values 0.996 | locus YDL185W, strain tfp1, hits give low values 0.999 | locus YDL192W, strain arf1, hits give low values 1.01 | locus YDR001C, strain nth1, hits give low values 1.01 | locus YDR069C, strain doa4, hits give low values 1.02 | locus YDR101C, strain arx1, hits give low values 1.01 | locus YDR137W, strain rgp1, hits give low values 1.05 | locus YDR150W, strain NUM1, hits give low values 0.998 | locus YDR159W, strain sac3, hits give low values 1.02 | locus YDR162C, strain NBP2, hits give low values 0.985 | locus YDR195W, strain ref2 1.02 | locus YDR297W, strain sur2, hits give low values 1.01 | locus YDR318W, strain mcm21, hits give low values 1.03 | locus YDR334W, strain swr1, hits give low values 1.01 | locus YDR335W, strain msn5, hits give low values 1.01 | locus YDR388W, hits give low values 1.01 | locus YDR392W, strain spt3, hits give low values 1.03 | locus YDR502C, strain sam2, hits give low values 0.988 | locus YEL003W, strain gim4, hits give low values 1 | locus YEL037C, strain rad23, hits give low values 1.02 | locus YEL061C, strain CIN8 (second series), hits give low values 1.01 | locus YEL061C, strain CIN8, hits give low values 1 | locus YER015W, strain faa2, hits give low values 1 | locus YER016W, strain bim1, hits give low values 1.01 | locus YER110C, hits give low values 1 | locus YER111C, strain swi4, hits give low values 1.02 | locus YER155C, strain BEM2 (second series), hits give low values 1.01 | locus YER155C, strain BEM2, hits give low values 1 | locus YER167W, strain BCK2, hits give low values 1.03 | locus YFR010W, strain ubp6, hits give low values 1.02 | locus YGL078C, strain dbp3, hits give low values 0.983 | locus YGL086W, strain mad1, hits give low values 1.03 | locus YGL167C, strain pmr1, hits give low values 1.02 | locus YGL173C, strain kem1, hits give low values 1.01 | locus YGL227W, strain vid30, hits give low values 1.01 | locus YGL240W, strain doc1, hits give low values 1.02 | locus YGL248W, strain PDE1, hits give low values 0.999 | locus YGL253W, strain hxk2, hits give low values 0.982 | locus YGR078C, strain PAC10, hits give low values 0.995 | locus YGR135W, strain pre9, hits give low values 0.988 | locus YGR229C, strain SMI1, hits give low values 0.999 | locus YGR252W, strain gcn5, hits give low values 1.09 | locus YHR013C, strain ard1, hits give low values 1.04 | locus YHR027C, strain rpn1, hits give low values 1.01 | locus YHR030C, strain SLT2, hits give low values 1.01 and 0.984 | locus YHR079C, strain IRE1 (second series), hits give low values 1.01 | locus YHR079C, strain IRE1, hits give low values 0.998 | locus YHR094C, strain hxt1, hits give low values 1.01 | locus YHR129C, strain ARP1, hits give low values 1.01 | locus YHR142W, strain chs7, hits give low values 1.02 | locus YHR200W, strain rpn10, hits give low values 1.01 | locus YIL066C, strain RNR3, hits give low values 1.01 | locus YIL073C, strain SPO22, hits give low values 1.04 | locus YIL125W, strain kgd1, hits give low values 0.997 | locus YIR030C, strain dcg1, hits give low values 1.01 | locus YJL092W, strain hpr5, hits give low values 1.02 | locus YJL095W, strain BCK1 (second series), hits give low values 1.01 | locus YJL095W, strain BCK1, hits give low values 1.01 and 0.995 | locus YJL115W, strain asf1, hits give low values 1.01 | locus YJL129C, strain trk1, hits give low values 1.02 | locus YJL134W, strain LCB3, hits give low values 1.01 | locus YJL154C, strain vps35, hits give low values 1.02 | locus YJL166W, strain qcr8, hits give low values 1.01 | locus YJL168C, strain set2, hits give low values 1.01 | locus YJL187C, strain SWE1 (second series), hits give low values 0.999 | locus YJL187C, strain SWE1, hits give low values 1.01 | locus YJR043C, strain POL32, hits give low values 1.04 | locus YJR066W, strain TOR1, hits give low values 0.972
